# Reference: PubChem BioAssay AID1421 (Emory University Molecular Libraries Screening Center, 2008)
# Hit rate of the full screen: of about 1,300 compounds, about 140 (11%) were called active. The list is a sample of the results. Results with a measured potency or affinity are listed apart. Values without a mark were called inactive. How the calls were made is not given here.
# Biological target: Prostaglandin E2 receptor EP2 subtype (Homo sapiens) (UniProt P43116)
# Experiment: EP2 receptor modulators, dose response, cell-based, human EP2, PGE2 EC50 shift (AID 1421)
# Settings: EP2-expressing cells, PGE2 EC50 shift by compound; at 20 µM
# Chain of Prostaglandin E2 receptor EP2 subtype (Homo sapiens) (P43116 whole entry, looked up): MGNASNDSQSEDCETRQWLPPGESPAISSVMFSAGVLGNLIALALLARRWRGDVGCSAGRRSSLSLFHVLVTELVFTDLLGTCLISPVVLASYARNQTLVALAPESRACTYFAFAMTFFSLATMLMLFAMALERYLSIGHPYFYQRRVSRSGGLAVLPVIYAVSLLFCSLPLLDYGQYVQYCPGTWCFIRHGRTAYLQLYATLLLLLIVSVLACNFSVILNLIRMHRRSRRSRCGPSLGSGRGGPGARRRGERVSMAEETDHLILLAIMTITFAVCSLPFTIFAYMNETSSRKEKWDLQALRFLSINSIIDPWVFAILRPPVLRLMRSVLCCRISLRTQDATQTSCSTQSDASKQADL
row,Compound,PGE2 EC50 with compound
1,Fc1ccccc1Nc1nc2c(s1)CCc1ccccc1-2,260 pM
2,C=C[C@@](C)(O)CCC1C(=C)C[C@H](O)C2C(C)(C)CCCC12C (stereo partly drawn),590 pM
3,COC(=O)CSc1nc(Cc2ccccc2)nc2ccccc12,170 pM
4,CCOC(=O)CSc1nc(Cc2ccccc2)nc2ccccc12,350 pM
5,CCN(Cc1cc(Cl)cc(C)c1O)Cc1c(O)ccc2ccccc12,730 pM
6,Cc1ccc(-c2cccc(C(=O)NCc3ccccc3)n2)c2ccccc12,420 pM
7,COC(=O)c1c(C)nc2ccccc2c1-c1ccccc1,220 pM
8,CCCn1c(C)nc2c(c1=O)c1nc3ccccc3nc1n2CCC1=CCCCC1,360 pM
9,CCCCOc1ccccc1NC(=O)c1scc2c1OCCO2,310 pM
10,O=C(Nc1cccc(Cl)c1N1CCCCC1)c1ccc2c(c1)OCCO2,260 pM
11,CCOC(=O)c1c(NC(=O)CSc2nnnn2CC)sc(C)c1C,730 pM
12,O=C(Nc1ccccc1)c1nn(-c2cccc(C(F)(F)F)c2)ccc1=O,100 pM
13,O=C(COc1ccccc1)Nc1ccccc1N1CCN(c2ccccc2)CC1,200 pM
14,O=C(Cc1ccccc1)Nc1ccccc1N1CCN(c2ccccc2)CC1,280 pM
15,CN(C)c1ncc(S(=O)(=O)c2ccccc2)c(-c2ccccc2Cl)n1,230 pM
16,O=C(CSc1nc2ccccc2o1)Nc1ccccc1N1CCCCCC1,530 pM
17,O=C(c1ccccc1O)N1N=C(c2ccccc2)CC1(O)C(F)(F)F (stereo not drawn),510 pM
18,N#Cc1sc2nc(N3CCCCC3)c3c(c2c1N)CCCC3,260 pM
19,NC(=O)c1sc2nc(N3CCCCC3)c3c(c2c1N)CCCC3,80 pM
20,Cc1ccc(S(=O)(=O)n2c3ccc(Cl)cc3c3nc(C)sc32)cc1,130 pM
21,Cc1cccc(C)c1OCc1nnc(SCC(=O)Nc2nccs2)n1-c1ccccc1,570 pM
22,CC(=O)c1ccc2c(c1)c1ccccc1n2CC(C)C,190 pM
23,Cc1cc([N+](=O)[O-])c(C)c(Br)c1C,910 pM
24,O=C(O)c1nc2nc(Cl)c(Cl)nc2[nH]1,870 pM

row,Compound,PGE2 EC50 with compound
1,O=C(Nc1ccccc1Oc1ccccc1)c1cnccn1,750 pM
2,O=C(Nc1ccccc1N1CCCC1)c1cc2ccccc2o1,190 pM
3,O=C(Nc1ccccc1N1CCCCC1)c1ccc2nccnc2c1,80 pM
4,O=C(Nc1ccccc1N1CCCCC1)c1cccc([N+](=O)[O-])c1,300 pM
5,O=C(Nc1ccccc1N1CCCCC1)c1ccc(F)cc1,410 pM
6,O=C(CNCC1CCCCC1)Nc1ccccc1N1CCCCC1,570 pM
7,CC1CCN(c2ccccc2NC(=O)c2ccc(F)cc2)CC1,300 pM
8,O=C(Nc1ccccc1N1CCCCC1)c1cccc(F)c1,330 pM
9,CCOC(=O)c1c(N)sc(-c2ccccc2)c1C,800 pM
10,O=C(CO/N=C/c1ccccc1)N1c2ccccc2Oc2ccccc21,590 pM
11,CC1CCN(c2nc3c(c(=O)[nH]c(=O)n3C)n2CC(C)CSc2nnnn2-c2ccccc2)CC1 (stereo not drawn),730 pM
12,COC(=O)c1cc2occc2n1Cc1cccc(C)c1,360 pM
13,CCc1nc2c(cnn2-c2ccc(Cl)cc2)c(=O)n1-c1ccc(OC)cc1,1120 pM
14,COc1ccc(Cl)cc1-n1c(C)ccc1C,330 pM
15,CCCCc1nc(SCCOC)c2c(=O)n(C)c(=O)n(C)c2n1,460 pM
16,CCC(=O)Oc1ccc(C(CC)C(CC)c2ccc(OC(=O)CC)cc2)cc1 (stereo not drawn),530 pM
17,O=c1c2ccccc2c(=O)n(Cc2ccccc2)n1Cc1ccccc1,80 pM
18,CC(=O)Oc1ccc2ccccc2c1C(NC(=O)Cc1ccccc1)c1ccccc1 (stereo not drawn),320 pM
19,COc1ccc(CSC2=C(C#N)C(=O)NC3(CCCCC3)S2)cc1,760 pM
20,COc1ccc(C(=O)Nc2ccccc2N2CCCCC2)cc1[N+](=O)[O-],440 pM
21,O=C(Nc1ccccc1N1CCCCC1)c1ccc(Cl)c([N+](=O)[O-])c1,550 pM
22,Cc1cccc(-n2c(CCc3ccccc3)nnc2SCC(=O)c2ccccc2)c1,190 pM
23,COc1ccccc1C(CC(=O)c1ccccc1)CC(=O)c1ccccc1,610 pM
24,O=c1[nH]c(=S)c2c(n1-c1ccccc1)CCC2,1620 pM
